Assay results: PubChem BioAssay AID1445 (SRMLSC, 2008)
About 910 (0.41%) of roughly 220,000 compounds were called active.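 Rule for the calls: active = primary inhibition above the hit cutoff, then over 50% inhibition at one or more dose response concentrations (cut at about 23% in these data, passing the limit was not always enough); inconclusive = conflicting primary data, or primary hits not chosen for dose response; inactive = low primary inhibition, or under 50% at every dose.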 The sample as a whole holds a higher share of actives than the screen did. Potency and affinity values are given separately.

The compounds below were run against Aminopeptidase N (Plasmodium falciparum (isolate 3D7)) (UniProt O96935) (assay: P. falciparum M1AAP inhibitors, biochemical, fluorogenic H-Leu-NHMec substrate, 1536-well (AID 1445;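 note: plate controls were DMSO full reaction for no effect and no enzyme background for full effect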)). Details: recombinant M1AAP, H-Leu-NHMec fluorogenic kinetic assay; at 30 µM, active compounds read high unless noted.
Sequence of Aminopeptidase N (Plasmodium falciparum (isolate 3D7)) (O96935 whole entry, looked up): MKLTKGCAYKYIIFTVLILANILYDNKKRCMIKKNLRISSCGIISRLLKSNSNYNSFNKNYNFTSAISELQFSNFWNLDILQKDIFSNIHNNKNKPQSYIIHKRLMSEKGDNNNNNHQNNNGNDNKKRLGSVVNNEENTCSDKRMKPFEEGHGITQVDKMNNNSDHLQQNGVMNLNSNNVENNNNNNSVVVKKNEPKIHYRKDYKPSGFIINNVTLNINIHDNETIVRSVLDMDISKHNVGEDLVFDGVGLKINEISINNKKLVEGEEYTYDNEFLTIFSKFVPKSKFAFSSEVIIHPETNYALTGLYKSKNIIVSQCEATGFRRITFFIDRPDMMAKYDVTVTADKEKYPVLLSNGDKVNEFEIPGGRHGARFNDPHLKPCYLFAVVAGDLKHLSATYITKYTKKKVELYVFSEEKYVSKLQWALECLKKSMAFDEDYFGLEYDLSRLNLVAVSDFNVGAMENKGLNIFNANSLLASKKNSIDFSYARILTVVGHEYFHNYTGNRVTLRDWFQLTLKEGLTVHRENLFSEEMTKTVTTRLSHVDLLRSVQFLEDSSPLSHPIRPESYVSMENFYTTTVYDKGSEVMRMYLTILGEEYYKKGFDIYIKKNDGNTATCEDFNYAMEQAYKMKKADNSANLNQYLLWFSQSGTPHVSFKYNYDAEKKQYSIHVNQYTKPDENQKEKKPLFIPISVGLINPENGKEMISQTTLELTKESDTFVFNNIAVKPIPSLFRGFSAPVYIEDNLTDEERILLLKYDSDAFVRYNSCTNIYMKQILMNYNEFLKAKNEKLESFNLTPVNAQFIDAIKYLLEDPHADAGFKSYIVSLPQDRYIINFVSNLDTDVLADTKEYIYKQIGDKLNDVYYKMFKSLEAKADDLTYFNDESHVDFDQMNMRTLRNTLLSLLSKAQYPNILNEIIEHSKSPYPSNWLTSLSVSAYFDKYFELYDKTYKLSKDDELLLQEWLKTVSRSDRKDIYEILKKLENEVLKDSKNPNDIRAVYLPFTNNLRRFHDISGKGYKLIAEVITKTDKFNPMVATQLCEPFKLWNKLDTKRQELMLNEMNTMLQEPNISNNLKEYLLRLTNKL

inhibition, inactive:
COC(=O)c1ccc(COc2ccc(/C=N/Nc3cccc(C(=O)O)c3)cc2)cc1 5.29%
COc1ccccc1NS(=O)(=O)c1ccc(N/N=C/c2ccccc2OCC(=O)O)c([N+](=O)[O-])c1 13.1%
Cc1ccc(-c2n[nH]c(=O)c3ccccc23)cc1N 12.6%
COc1ccc(CC(=O)N/N=C/c2ccc(-c3ccc(F)cc3)o2)cc1OC 6.71%
CC(=O)Nc1ccc(/C=N/NC(=O)c2cc3cc(C)ccc3nc2C)cc1 2.63%
O=C(Nc1nccs1)c1csc2c1CCCC2 8.61%
CC(C)c1ccc(C(N)=S)cc1 4.59%
Cc1nc(NS(=O)(=O)c2ccccc2)sc1C(=O)NN 6.77%
O=C(N/N=C/c1cccnc1)c1ccccc1OCc1ccc(Cl)cc1 -4.49%
COc1ccc(-n2c(C)cc(/C=C(\C#N)C(=O)NCc3ccco3)c2C)cc1 9.23%
COc1ccc(NC(=O)Nc2ccccc2)cc1S(=O)(=O)N1CCCCC1 -0.57%
NC(=O)Cn1c(=O)n(CCc2ccccc2)c(=O)c2c3c(sc21)CCCC3 -0.91%
COc1cccc(-c2nnc(SCN3C(=O)c4ccccc4C3=O)n2C)c1 -1.36%
O=C(O)COc1ccccc1C(Nc1ccccn1)c1cc(Cl)c2cccnc2c1O (stereo not drawn) 23.1%
CC(=O)Nc1cccc(NC(=O)C2CCCN2C(=O)Nc2ccccc2C)c1 (stereo not drawn) -3.25%
COCCNC(=O)c1cc2c(=O)n3cccc(C)c3nc2n(Cc2ccncc2)c1=N 30.2%
CC1(C)CC(=O)C(C=NCCc2ccc(S(N)(=O)=O)cc2)=C(O)C1 12%
CCC(=O)Nc1ccc(S(=O)(=O)Nc2cc(C)on2)cc1 -4.75%
O=C(O)C(CC1CCCCC1)N1CCS(=O)(=O)CC1 (stereo not drawn) -6%
O=C(CNC(=S)N(Cc1ccccc1)Cc1cccnc1)NCCc1ccccc1 -4.94%
Cc1ccc(S(=O)(=O)CCc2nnc(NC(=O)c3cccs3)s2)cc1 -1.23%
CC(=O)/C=C(\C)N=Nc1c(O)[nH]c2ccccc12 6.61%
Cc1ccc(C)c(N2CCN(C(=O)c3ccc(CSc4nc5ccncc5[nH]4)cc3)CC2)c1 -6.94%
COc1cc(/C=N/Nc2nc(Nc3ccc(C)cc3)nc(-n3nc(C)cc3C)n2)cc(OC)c1OC 0.21%
COc1ccccc1Nc1nc(N)nc(CN2CCC(C)CC2)n1 3.95%
COc1ccc(C(=O)Nc2cc(C(=O)NCCc3ccccc3)ccc2Cl)cc1 13.3%
COc1cc(/C=C2\SC(=S)N(NS(=O)(=O)c3ccccc3)C2=O)cc(OC)c1OC 20%
Cc1ccc(N2C(=O)/C(=C\c3ccco3)SC2=S)cc1 2.77%
COc1cc(-c2cc(=O)c3c(O)cc(O)cc3o2)ccc1O 12.4%
Cc1cccc(NC(=S)NCCc2ccc3c(c2)OCCO3)c1C 0.53%
CCOC(=O)NC(=O)/C(C#N)=N\Nc1cccc(Cl)c1 1.92%
O=C(OC1CCOC1=O)c1ccc(Cl)c(S(=O)(=O)N2CCCCC2)c1 (stereo not drawn) 1.33%
CC(C)(C)c1cc(C(=O)N/N=C/c2ccccc2O)n(-c2ccccc2)n1 11.1%
CC1(c2ccc(OC(F)F)cc2)NC(=O)N(CC(=O)Nc2ccc3c(c2)OCO3)C1=O (stereo not drawn) 22.2%
Cc1oc2c(CN3CCOCC3)c(O)ccc2c(=O)c1-c1ccc(Cl)cc1 7.87%
CCOC(=O)c1c(-c2ccccc2)csc1N1C(=O)Nc2ccccc2N1O 17%
COc1cccc(/C=C2\SC(=S)N(C(C(=O)O)c3ccccc3)C2=O)c1OC (stereo not drawn) 18.2%
Cc1ccc(-c2nnc(SCC(=O)Nc3ccc4c(c3)oc3ccccc34)n2C)c(Cl)c1 3.17%
O=C(CCc1nc(-c2ccccc2F)no1)NCc1ccco1 8.13%
O=C(NC1CCN(C(=S)NCc2ccco2)CC1)c1ccc(F)cc1 14.1%
C=CCc1c(C)nc2c(C)cccc2c1SC(=N)N 1.57%
CCCC1=NN2C(=N)/C(=C\c3ccc(SCc4ccco4)o3)C(=O)N=C2S1 20.4%
Nc1nonc1C(=O)N/N=C/c1ccc(-c2cccc([N+](=O)[O-])c2)o1 7.55%
CC(=O)NS(=O)(=O)c1ccc(N=c2ssc3c2-c2cc(C)c(C)cc2NC3(C)C)cc1 13.3%
COc1ccccc1NC(=O)Nc1ccccc1N1CCOCC1 3.89%
CCOC(=O)Cc1nnc(NC(=O)C(CC)Sc2nc(C)cc(=O)[nH]2)s1 (stereo not drawn) 11%
COC(=O)CCC(=O)NNC(=O)Cc1ccccc1 1.14%
Cc1oc(C)c2c(=O)ccc3c(c12)OC(N)=C(C#N)C3c1ccccc1 (stereo not drawn) 12.5%
CCCCc1cc(=O)oc2cc(OCC(=O)N(CC)CC)c(Cl)cc12 6.8%
C=CCn1c(=O)/c(=C/c2ccc(Cl)cc2)s/c1=C(/C#N)c1nnc2n1CCCCC2 21.5%
COC(=O)c1ccc(S(=O)(=O)N2CCCN(Cc3ccccc3)CC2)n1C -2.02%
COc1cccc(CNC(=O)C2CCN(S(=O)(=O)c3cccs3)CC2)c1 10.2%
CCOc1ccc(C(=O)N(CN2CCCC2=O)c2ccccc2)cc1 2.27%
O=c1[nH]c(SCc2ccccc2Cl)nc2c1CCCC2 -3.65%
CCC(=O)c1c(NC(C)C)cc(C)oc1=O 2.35%
CCC1=NN2C(=N)/C(=C\c3cccn3-c3c(C)cccc3C)C(=O)N=C2S1 13.2%
CC(=O)c1ccc(N2CCN(C(=S)NCCCN(C)C)CC2)cc1 6.58%
COc1cccc(N2C(=O)CC(N3CCN(CCN=CC4=C(O)CC(C)(C)CC4=O)CC3)C2=O)c1 (stereo not drawn) 5.88%
CC1=C(C#N)C(=O)NC(=O)/C1=C\c1ccc(-c2ccc(C)cc2[N+](=O)[O-])o1 20.8%
COn1c(SCc2cccnc2)nc2ccccc2c1=O -0.13%
CCOC(=O)CSCc1nc(-c2ccc(Cl)cc2)oc1C -0.93%
COCc1cc(C)nc(OCC(=O)N/N=C/c2ccc(O)cc2O)c1C#N -7.94%
COC(=O)CSc1nnc(-c2ccc(NS(=O)(=O)c3ccccc3)cc2)o1 7.24%
COC(CNC(=O)C1CCCCC1C(=O)O)OC (stereo not drawn) -2.33%
CCCCCCCC(=O)NC1=NC(=O)C(C)(C)S1 -0.69%
COc1cc(/C=C/C(=O)O)cc(S(=O)(=O)Nc2ccccc2Cl)c1OC 5.83%
N#Cc1nc(-c2ccc(F)cc2)oc1NCCN1CCOCC1 3.45%
CC(C)NC(=S)N(C)C1(c2ccccc2Cl)CCCCC1=O (stereo not drawn) 2.06%
N#Cc1c(NC(=O)CSc2nnc(-c3ccccc3)o2)sc2c1CCCC2 21.3%
CC1=CN2C(=N)/C(=C/c3ccc(C)o3)C(=O)N=C2S1 20.6%
Cc1cccc(C(=O)Nc2sc(C)c(-c3ccccc3)c2C#N)c1 3.54%
CCCC(c1nnnn1CC1CCCO1)N1CCN(c2ccccc2)CC1 (stereo not drawn) 7.5%
COc1cccc(-n2cc(CN(C)Cc3nc(Cc4ccccc4)no3)cn2)c1 0.62%
CCOC(=O)NCc1cc(-c2nn(C)c(=O)c3ccccc23)ccc1C -0.16%
N#CC1=C(N)C2=CCCC[C@H]2[C@H](c2ccccc2)C1(C#N)C#N 0.19%
CCn1c(CNC(=O)c2cccs2)nnc1SCC(=O)Nc1ccc(Cl)cc1 4.83%
O=[N+]([O-])c1cc(C(F)(F)F)ccc1N/N=C/c1cc2ccccc2nc1Cl -1.36%
Cc1ccc(NC(=O)CN(C)CC(=O)Nc2ccccc2Oc2ccccc2)cc1 -4.16%
CCOc1cc(C=C2C(=O)c3ccccc3C2=O)ccc1OCC(=O)Nc1ccc(C)cc1 2.91%
CC1CC(NC(=O)C2(C)CC2(Cl)Cl)CC(C)(C)C1 (stereo not drawn) 1.77%
Cn1c(=O)[nH]c(=O)c2c1nc(N1CCCCC1)n2C/C=N/NC(=O)c1cc(Br)ccc1O 20.9%
Cc1[nH]n(-c2cccc(Cl)c2)c(=O)c1-c1ccccc1 13.4%
CCOC(=O)N1CCN(c2c(N3CCN(c4ccccc4F)CC3)c(=O)c2=O)CC1 3.17%
CCc1cc2ccc(C)cc2nc1SCC(=O)Nc1cc(OC)c(OC)cc1C(=O)O 17.6%
COc1ccc(OC)c(S(=O)(=O)N2CCC(C(=O)NCc3ccccc3OC)CC2)c1 3.04%
COC(=O)Cc1cc(=O)oc2cc(OC)ccc12 1.65%
CCOC(=O)c1ccc(NC(=O)CSc2nccn2C)cc1 13.7%
C=CCOc1ccc(/C=C2\SC(=S)N(N3CCOCC3)C2=O)cc1 -2.77%
O=C(COc1ccc(Br)cc1)N1CCOCC1 -2.69%

inhibition, active:
COc1ccc(NC(=O)C2CCCN(S(=O)(=O)c3cccc4cccnc34)C2)cc1OC (stereo not drawn) 28.4%
CCCNC(=O)C1CCN(S(=O)(=O)c2ccc3nc4c(c(C(=O)O)c3c2)CCCCC4)CC1 25.7%
CCc1nn(CCCC(=O)N2CCc3ccccc3C2)c(=O)c2cc3occc3n12 23.8%
CCCNC(=O)NCCc1c(C)[nH]c2ccccc12 23.5%
Cc1cc2c(C)c(C)c(=O)[nH]c2cc1N 25.2%
Cn1c(SCC(=O)N2CCOCC2)nnc1-c1cccc(NC(=O)c2ccccc2F)c1 25.4%
O=C(Nc1cccc(C(F)(F)F)c1)c1ccc2nc(-c3ccco3)c(-c3ccco3)nc2c1 23.9%
Cc1cnc(C(=O)Nc2cccc3cccnc23)cn1 24.3%
CCOc1ccc(C(=O)N/N=C/c2ccc(-c3ccc(S(=O)(=O)Nc4ncccn4)cc3)o2)cc1 55.9%
